PubChem BioAssay (NCI)
The panel holds about 83,000 compounds, 20% with a hit somewhere; the sample as a whole holds those more often.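 Single-dose data. Exposure time 48 hours. Values below 10 considered active.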 The source made the active and inactive calls.

What was measured:
Experiment in all cases: NCI-60 one-dose screen, 48 h (100 = growth as untreated, 0 = no growth, -100 = all killed)
Details in all cases: 10 µM unless noted
SK-MEL-2 melanoma = tested on: SK-MEL-2 melanoma
EKVX NSCLC = tested on: EKVX NSCLC
SN12C renal = tested on: SN12C renal
UO-31 renal = tested on: UO-31 renal
TK-10 renal = tested on: TK-10 renal
ACHN renal = tested on: ACHN renal
CAKI-1 renal = tested on: CAKI-1 renal
A498 renal = tested on: A498 renal
CCRF-CEM leukemia = tested on: CCRF-CEM leukemia
MOLT-4 leukemia = tested on: MOLT-4 leukemia
SR leukemia = tested on: SR leukemia
RPMI-8226 leukemia = tested on: RPMI-8226 leukemia
OVCAR-8 ovarian = tested on: OVCAR-8 ovarian
OVCAR-5 ovarian = tested on: OVCAR-5 ovarian
OVCAR-4 ovarian = tested on: OVCAR-4 ovarian
SK-OV-3 ovarian = tested on: SK-OV-3 ovarian
IGROV1 ovarian = tested on: IGROV1 ovarian
OVCAR-3 ovarian = tested on: OVCAR-3 ovarian
HS 578T breast = tested on: HS 578T breast
NCI/ADR-RES ovarian = tested on: NCI/ADR-RES ovarian

Measured: growth

COc1cc(-c2nc3occn3c2-c2ccnc(NCCCNS(=O)(=O)c3ccccc3)n2)ccc1F
inactive: SK-MEL-2 melanoma 34.2% | EKVX NSCLC 44.7% | SN12C renal 44% | UO-31 renal 11.5% | TK-10 renal 49.5% | ACHN renal 37.3% | CAKI-1 renal 29.7% | A498 renal 57.1% | CCRF-CEM leukemia 17.3% | MOLT-4 leukemia 11% | SR leukemia 56.4% | OVCAR-8 ovarian 21.9% | OVCAR-5 ovarian 111% | OVCAR-4 ovarian 33% | SK-OV-3 ovarian 59.2% | IGROV1 ovarian 49.8% | OVCAR-3 ovarian 66.2% | HS 578T breast 75.6% | NCI/ADR-RES ovarian 20.5%
active: RPMI-8226 leukemia 5.21%

O=C1CCCc2nc3sc4c(=O)n(-c5ccccc5Cl)nnc4c3cc21
inactive: SK-MEL-2 melanoma 95.2% | EKVX NSCLC 91.7% | SN12C renal 90.4% | UO-31 renal 92.4% | TK-10 renal 95% | ACHN renal 107% | CAKI-1 renal 97.6% | A498 renal 95.5% | CCRF-CEM leukemia 85.1% | MOLT-4 leukemia 98.2% | SR leukemia 87.8% | RPMI-8226 leukemia 87.6% | OVCAR-8 ovarian 92.2% | OVCAR-5 ovarian 100% | OVCAR-4 ovarian 105% | SK-OV-3 ovarian 107% | IGROV1 ovarian 99.9% | OVCAR-3 ovarian 114% | HS 578T breast 99% | NCI/ADR-RES ovarian 103%

Cc1cc(C)cc(Nc2ccc([N+](=O)[O-])c(NCCN3CCOCC3)n2)c1
inactive: SK-MEL-2 melanoma 43.4% | EKVX NSCLC 66% | SN12C renal 32.2% | UO-31 renal 23.1% | TK-10 renal 65% | ACHN renal 30.4% | CAKI-1 renal 37.4% | MOLT-4 leukemia 10.3% | SR leukemia 17% | RPMI-8226 leukemia 11.5% | OVCAR-8 ovarian 20% | OVCAR-5 ovarian 52.9% | OVCAR-4 ovarian 52.6% | SK-OV-3 ovarian 50.3% | IGROV1 ovarian 23.5% | HS 578T breast 21.6% | NCI/ADR-RES ovarian 18.1%
active: A498 renal -0.289% | CCRF-CEM leukemia 5.33% | OVCAR-3 ovarian 2.95%

CN1C(=O)N(C)C2C1NC(=S)N2/N=C/C=C/c1ccccc1[N+](=O)[O-] (stereo not given)
inactive: SK-MEL-2 melanoma 17% | EKVX NSCLC 43.6% | SN12C renal 31.4% | UO-31 renal 44.6% | TK-10 renal 42.8% | ACHN renal 30.7% | CAKI-1 renal 23% | A498 renal 10.8% | MOLT-4 leukemia 27.8% | SR leukemia 15.2% | OVCAR-8 ovarian 36.3% | OVCAR-5 ovarian 74.9% | OVCAR-4 ovarian 51.1% | SK-OV-3 ovarian 27% | IGROV1 ovarian 44.3% | HS 578T breast 17.1% | NCI/ADR-RES ovarian 29.1%
active: CCRF-CEM leukemia 7.73% | RPMI-8226 leukemia 2.85% | OVCAR-3 ovarian 8.13%

CCn1c2ccc(O)cc2c2c(C)c3c[n+](C(C)C)ccc3c(C)c21
active: SN12C renal -1.36%
inactive: SK-MEL-2 melanoma 35% | EKVX NSCLC 75.4% | UO-31 renal 68.3% | TK-10 renal 105% | ACHN renal 35.2% | CAKI-1 renal 89.8% | A498 renal 68% | CCRF-CEM leukemia 36.5% | MOLT-4 leukemia 22.2% | SR leukemia 11.9% | RPMI-8226 leukemia 27.8% | OVCAR-8 ovarian 37.6% | OVCAR-5 ovarian 83.6% | OVCAR-4 ovarian 43.2% | SK-OV-3 ovarian 89.8% | IGROV1 ovarian 50.8% | OVCAR-3 ovarian 19.5% | HS 578T breast 34.8% | NCI/ADR-RES ovarian 66.5%

O=C1/C(=C/c2ccc(Br)cc2)COc2ccc(O)c(O)c21
active: SN12C renal -41.1% | UO-31 renal -99.2% | TK-10 renal 4.99% | ACHN renal -84.2% | CAKI-1 renal -36% | CCRF-CEM leukemia -6.17% | MOLT-4 leukemia -9.5% | SR leukemia 6.26% | RPMI-8226 leukemia -33.5% | OVCAR-8 ovarian 6.31% | OVCAR-5 ovarian -59.8% | IGROV1 ovarian -45.7% | OVCAR-3 ovarian -91.5% | NCI/ADR-RES ovarian 3.52%
inactive: SK-MEL-2 melanoma 47.2% | EKVX NSCLC 23.2% | A498 renal 98.9% | OVCAR-4 ovarian 15.6% | SK-OV-3 ovarian 58.8% | HS 578T breast 11.9%

CCN(C(=O)N1CCN(c2cc3c(cc2F)c(=O)c(C(=O)O)cn3C2CC2)CC1)c1nc(-c2ccc(C)cc2)cs1
active: SK-MEL-2 melanoma -1.1% | SN12C renal 5.47% | UO-31 renal 5.96% | ACHN renal 6.68% | CAKI-1 renal 7.79% | A498 renal -2.94% | SK-OV-3 ovarian -10.4% | IGROV1 ovarian 6.38% | OVCAR-3 ovarian 9.01% | NCI/ADR-RES ovarian 2.74%
inactive: EKVX NSCLC 14.3% | TK-10 renal 38.3% | CCRF-CEM leukemia 21.4% | MOLT-4 leukemia 14.3% | SR leukemia 17.2% | RPMI-8226 leukemia 14.8% | OVCAR-8 ovarian 11.5% | OVCAR-5 ovarian 21.7% | OVCAR-4 ovarian 31.5% | HS 578T breast 18.3%

NC(=O)c1c(NC(=O)c2ccc(Cl)cc2)sc2c1CCC(=O)C2
active: CCRF-CEM leukemia 7.15% | RPMI-8226 leukemia -14.3% | OVCAR-4 ovarian 9.18%
inactive: SK-MEL-2 melanoma 99.6% | EKVX NSCLC 92.7% | SN12C renal 71.8% | UO-31 renal 40.7% | TK-10 renal 85.2% | ACHN renal 45.6% | CAKI-1 renal 18.6% | A498 renal 77% | MOLT-4 leukemia 46.3% | SR leukemia 13.3% | OVCAR-8 ovarian 61.3% | OVCAR-5 ovarian 86.5% | SK-OV-3 ovarian 93% | IGROV1 ovarian 52.6% | OVCAR-3 ovarian 32.6% | HS 578T breast 64% | NCI/ADR-RES ovarian 87.8%

O=C(CBr)CN1C(=O)c2ccccc2C1=O
inactive: SK-MEL-2 melanoma 108% | EKVX NSCLC 107% | SN12C renal 109% | UO-31 renal 88.8% | TK-10 renal 100% | ACHN renal 104% | CAKI-1 renal 98.6% | A498 renal 88.2% | CCRF-CEM leukemia 111% | MOLT-4 leukemia 104% | SR leukemia 98.9% | RPMI-8226 leukemia 112% | OVCAR-8 ovarian 103% | OVCAR-5 ovarian 97.4% | OVCAR-4 ovarian 103% | SK-OV-3 ovarian 99.7% | IGROV1 ovarian 103% | OVCAR-3 ovarian 102% | HS 578T breast 105% | NCI/ADR-RES ovarian 105%

O=C(N/N=C/c1ccc(O)cc1O)c1ccc(Nc2ccnc(C(F)(F)F)c2)cc1
inactive: SK-MEL-2 melanoma 73.3% | EKVX NSCLC 41.4% | SN12C renal 38.5% | UO-31 renal 46.1% | TK-10 renal 63.3% | ACHN renal 37.9% | CAKI-1 renal 34.9% | A498 renal 74.7% | CCRF-CEM leukemia 29.1% | MOLT-4 leukemia 73.7% | SR leukemia 91.8% | RPMI-8226 leukemia 59.2% | OVCAR-8 ovarian 48.2% | OVCAR-5 ovarian 53.2% | OVCAR-4 ovarian 38.6% | SK-OV-3 ovarian 38.9% | IGROV1 ovarian 77.1% | OVCAR-3 ovarian 61.6% | HS 578T breast 86.4% | NCI/ADR-RES ovarian 64.2%

Cn1ncc2ccc(-c3nc(-c4ccccc4)[nH]c3-c3n[nH]c(=O)n3C3CC3)cc21
inactive: SK-MEL-2 melanoma 101% | EKVX NSCLC 96% | SN12C renal 101% | UO-31 renal 93.1% | TK-10 renal 103% | ACHN renal 97% | CAKI-1 renal 94.8% | A498 renal 48.7% | CCRF-CEM leukemia 96.4% | MOLT-4 leukemia 93.5% | SR leukemia 82.9% | RPMI-8226 leukemia 94% | OVCAR-8 ovarian 99% | OVCAR-5 ovarian 98% | OVCAR-4 ovarian 93.6% | SK-OV-3 ovarian 94.5% | IGROV1 ovarian 111% | OVCAR-3 ovarian 107% | HS 578T breast 100% | NCI/ADR-RES ovarian 107%

Fc1ccc(CNc2c3ccccc3nc3ccccc23)cc1
active: A498 renal -1.77% | MOLT-4 leukemia 8.68% | SR leukemia 6.59% | RPMI-8226 leukemia -0.445%
inactive: SK-MEL-2 melanoma 43.8% | EKVX NSCLC 35.6% | SN12C renal 25.7% | UO-31 renal 13.5% | TK-10 renal 30.2% | ACHN renal 12.5% | CAKI-1 renal 25.5% | CCRF-CEM leukemia 26% | OVCAR-8 ovarian 22.3% | OVCAR-5 ovarian 38.5% | OVCAR-4 ovarian 33.2% | SK-OV-3 ovarian 39.9% | IGROV1 ovarian 21.9% | OVCAR-3 ovarian 38.7% | HS 578T breast 39.5% | NCI/ADR-RES ovarian 29.7%

O=C(N=Nc1c(O)[nH]c2ccccc12)Nc1ccc(Cl)cc1
active: CCRF-CEM leukemia -8.91%
inactive: SK-MEL-2 melanoma 99.7% | EKVX NSCLC 86.5% | SN12C renal 97.1% | UO-31 renal 69.2% | TK-10 renal 101% | ACHN renal 80.5% | CAKI-1 renal 89.2% | A498 renal 77.6% | MOLT-4 leukemia 87.3% | SR leukemia 79.1% | RPMI-8226 leukemia 56.1% | OVCAR-8 ovarian 102% | OVCAR-5 ovarian 86% | OVCAR-4 ovarian 98.2% | SK-OV-3 ovarian 96.5% | IGROV1 ovarian 80.2% | OVCAR-3 ovarian 97.5% | HS 578T breast 95.1% | NCI/ADR-RES ovarian 110%

CC1(C)CCC(S(=O)(=O)c2ccc3c(c2)/C(=N\O)c2cc(S(=O)(=O)N4CCN(c5ccc(F)cc5O)CC4)ccc2-3)CC1
inactive: SN12C renal 19.8%
active: SK-MEL-2 melanoma -85.6% | EKVX NSCLC -53% | UO-31 renal -91.4% | TK-10 renal -82% | ACHN renal 0.0292% | CAKI-1 renal -76.1% | A498 renal -65.3% | CCRF-CEM leukemia -63.4% | MOLT-4 leukemia -71.9% | SR leukemia -48.5% | RPMI-8226 leukemia -45.9% | OVCAR-8 ovarian -71.7% | OVCAR-5 ovarian -69.3% | OVCAR-4 ovarian -94% | SK-OV-3 ovarian -98.5% | IGROV1 ovarian -38.4% | OVCAR-3 ovarian -83.4% | HS 578T breast -54.1% | NCI/ADR-RES ovarian -3.41%

CN1CCN(c2ccc3c(c2)nc(NNC(=O)c2cnccn2)c2cccn23)CC1
active: UO-31 renal 3.3% | ACHN renal 8.28%
inactive: SK-MEL-2 melanoma 64.8% | EKVX NSCLC 30.1% | SN12C renal 27.6% | TK-10 renal 44.8% | CAKI-1 renal 22.5% | A498 renal 31.4% | CCRF-CEM leukemia 11.4% | MOLT-4 leukemia 13.9% | SR leukemia 15% | RPMI-8226 leukemia 45.3% | OVCAR-8 ovarian 20.9% | OVCAR-5 ovarian 49.3% | OVCAR-4 ovarian 25% | SK-OV-3 ovarian 32.5% | IGROV1 ovarian 15.6% | OVCAR-3 ovarian 13.9% | HS 578T breast 75.4% | NCI/ADR-RES ovarian 16.9%
